Experimental data published in the supplement of paper PMC10037445.
The full ranking holds about 2,900 compounds; the median of “NF-kB SEAP reporter activity, fold change vs agonist alone” is about 0.99, and the highest 2% start at about 2.6. This excerpt belongs to a sample that is enriched for the highest values.

Assays:
RAW-Dual [1] = experiment: NF-kB SEAP reporter activity, fold change vs agonist alone; cytotoxicity flag (confluency mask): not cytotoxic; higher = enhanced NF-kB activity
In short: (§1)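 After 50 nL of library stock was delivered by pin tool to RAW-Dual macrophages (50,000 cells/well, DMEM, 384-well plates), a PRR agonist was added 1 h later and the plates were kept at 37 °C, 5% CO2. Twenty hours later, IRF was read from supernatant by QuantiLuc luminescence and NF-κB by QuantiBlue absorbance at 620 nm. Reporter activity is stated as fold change over agonist-alone wells. Wells with IncuCyte confluency under 70% of agonist controls in both mask sets were counted as cytotoxic.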

RAW-Dual [2] = experiment: NF-kB SEAP reporter activity, fold change vs agonist alone; cytotoxicity flag (confluency mask): cytotoxic (confluency <70% of control); higher = enhanced NF-kB activity
In short: as §1

RAW-Dual [3] = experiment: NF-kB SEAP reporter activity, fold change vs agonist alone; higher = enhanced NF-kB activity; conditions: library stock concentration (final ~1000-fold dilution): 10 mM
In short: as §1

[4] = agonist: ODN 1826 (TLR9) 0.5 ug/mL
[5] = agonist: Pam2CSK4 (TLR2/6) 0.1 ug/mL
[6] = agonist: Pam3CSK4 (TLR2/1) 0.1 ug/mL
[7] = cytotoxicity flag (confluency mask): cytotoxic (confluency <70% of control), agonist: Imiquimod (TLR7) […]
[8] = cytotoxicity flag (confluency mask): cytotoxic (confluency <70% of control), agonist: MPLA (TLR4) […]
[9] = cytotoxicity flag (confluency mask): not cytotoxic, agonist: Imiquimod (TLR7) […]
[10] = cytotoxicity flag (confluency mask): not cytotoxic, agonist: MPLA (TLR4) […]

How did the “NF-kB SEAP reporter activity” value (RAW-Dual [1]; agonist: LPS (TLR4) 0.1 ug/mL) turn out when `CCC1(O)C(=O)OCc2c1cc1n(c2=O)Cc2cc3cc(O)ccc3nc2-1` (stereo not drawn) (library stock concentration (final ~1000-fold dilution): 10 mM) was run?
Its value is 1.08.

And the “NF-kB SEAP reporter activity” value (RAW-Dual [1]; [4])?
The value was 0.937.

What about the “NF-kB SEAP reporter activity” value (RAW-Dual [1]; [5]) of the same compound?
Its value is 1.07.

What about the “NF-kB SEAP reporter activity” value (RAW-Dual [1]; [6]) of the same compound?
Its value is 1.14.

What about the “NF-kB SEAP reporter activity” value (RAW-Dual [2]; agonist: LPS (TLR4) 0.1 ug/mL) of the same compound?
The value was 1.9.

And the “NF-kB SEAP reporter activity” value (RAW-Dual [2]; [4])?
The value was 2.17.

What about the “NF-kB SEAP reporter activity” value (RAW-Dual [2]; [5]) of the same compound?
The value was 1.03.

And the “NF-kB SEAP reporter activity” value (RAW-Dual [2]; [6])?
The value was 1.5.

What does the source list for `CCC1(O)C(=O)OCc2c1cc1n(c2=O)Cc2cc3c(CN(C)C)c(O)ccc3nc2-1` (stereo not drawn) (library stock concentration (final ~1000-fold dilution): 10 mM)?
NF-kB SEAP reporter activity (RAW-Dual [1]; agonist: LPS (TLR4) 0.1 ug/mL): 2.01; NF-kB SEAP reporter activity (RAW-Dual [1]; [4]): 1.59; NF-kB SEAP reporter activity (RAW-Dual [1]; [5]): 0.849; NF-kB SEAP reporter activity (RAW-Dual [1]; [6]): 1.27

What does the source list for `CCC1(O)C(=O)OCc2c1cc1n(c2=O)Cc2cc3cc(O)ccc3nc2-1` (stereo not drawn)?
NF-kB SEAP reporter activity (RAW-Dual [3]; [7]): 2.34; NF-kB SEAP reporter activity (RAW-Dual [3]; [8]): 2; NF-kB SEAP reporter activity (RAW-Dual [3]; [9]): 0.896; NF-kB SEAP reporter activity (RAW-Dual [3]; [10]): 0.856

How did the “NF-kB SEAP reporter activity” value (RAW-Dual [2]; agonist: LPS (TLR4) 0.1 ug/mL) turn out when `CCC1(O)C(=O)OCc2c1cc1n(c2=O)Cc2cc3c(CN(C)C)c(O)ccc3nc2-1.Cl` (stereo not drawn) (library stock concentration (final ~1000-fold dilution): 10 mM) was run?
Its value is 2.73.

And the “NF-kB SEAP reporter activity” value (RAW-Dual [2]; [4])?
The value was 2.71.

And the “NF-kB SEAP reporter activity” value (RAW-Dual [2]; [5])?
The value was 0.868.

What about the “NF-kB SEAP reporter activity” value (RAW-Dual [2]; [6]) of the same compound?
Its value is 1.35.

Which results are given for `Cc1nnc(C(C)C)n1C1CC2CCC(C1)N2CCC(NC(=O)C1CCC(F)(F)CC1)c1ccccc1` (stereo not drawn) (library stock concentration (final ~1000-fold dilution): 10 mM)?
NF-kB SEAP reporter activity (RAW-Dual [1]; agonist: LPS (TLR4) 0.1 ug/mL): 0.973; NF-kB SEAP reporter activity (RAW-Dual [1]; [4]): 1.04; NF-kB SEAP reporter activity (RAW-Dual [1]; [5]): 1.06; NF-kB SEAP reporter activity (RAW-Dual [1]; [6]): 1.11

How did the “NF-kB SEAP reporter activity” value (RAW-Dual [3]; [9]) turn out when `Cc1nnc(C(C)C)n1C1CC2CCC(C1)N2CCC(NC(=O)C1CCC(F)(F)CC1)c1ccccc1` (stereo not drawn) was run?
Its value is 0.968.

What about the “NF-kB SEAP reporter activity” value (RAW-Dual [3]; [10]) of the same compound?
The value was 1.

Which results are given for `O=C(NC(NC(=S)Nc1ccc(F)c([N+](=O)[O-])c1)C(Cl)(Cl)Cl)C(c1ccccc1)c1ccccc1` (stereo not drawn)?
NF-kB SEAP reporter activity (RAW-Dual [3]; [7]): 0.707; NF-kB SEAP reporter activity (RAW-Dual [3]; [8]): 0.521

How did the “NF-kB SEAP reporter activity” value (RAW-Dual [3]; [9]) turn out when `O=C(/C=C/c1ccccc1)NC(NC(=S)Nc1cccc2cccnc12)C(Cl)(Cl)Cl` (stereo not drawn) was run?
Its value is 0.628.

And the “NF-kB SEAP reporter activity” value (RAW-Dual [3]; [10])?
The value was 0.833.

With `O=C(NC(NC(=S)Nc1ccc(F)c([N+](=O)[O-])c1)C(Cl)(Cl)Cl)C(c1ccccc1)c1ccccc1` (stereo not drawn) (library stock concentration (final ~1000-fold dilution): 10 mM) as the compound, how does the “NF-kB SEAP reporter activity” value (RAW-Dual [2]; agonist: LPS (TLR4) 0.1 ug/mL) read?
The value was 0.182.

What about the “NF-kB SEAP reporter activity” value (RAW-Dual [2]; [4]) of the same compound?
The value was 0.493.

And the “NF-kB SEAP reporter activity” value (RAW-Dual [2]; [5])?
The value was 0.146.

What about the “NF-kB SEAP reporter activity” value (RAW-Dual [2]; [6]) of the same compound?
The value was 0.135.

With `O=C(/C=C/c1ccccc1)NC(NC(=S)Nc1cccc2cccnc12)C(Cl)(Cl)Cl` (stereo not drawn) (library stock concentration (final ~1000-fold dilution): 10 mM) as the compound, how does the “NF-kB SEAP reporter activity” value (RAW-Dual [1]; agonist: LPS (TLR4) 0.1 ug/mL) read?
The value was 0.779.

And the “NF-kB SEAP reporter activity” value (RAW-Dual [1]; [4])?
The value was 0.429.

What about the “NF-kB SEAP reporter activity” value (RAW-Dual [1]; [5]) of the same compound?
The value was 0.288.

What about the “NF-kB SEAP reporter activity” value (RAW-Dual [1]; [6]) of the same compound?
The value was 0.388.

Which results are given for `O=C(/C=C/c1ccccc1)NC(NC(=S)Nc1ccc(Cl)cc1)C(Cl)(Cl)Cl` (stereo not drawn) (library stock concentration (final ~1000-fold dilution): 10 mM)?
NF-kB SEAP reporter activity (RAW-Dual [2]; agonist: LPS (TLR4) 0.1 ug/mL): 2.64; NF-kB SEAP reporter activity (RAW-Dual [2]; [4]): 1.22; NF-kB SEAP reporter activity (RAW-Dual [2]; [5]): 0.494; NF-kB SEAP reporter activity (RAW-Dual [2]; [6]): 0.809

With `O=C(/C=C/c1ccccc1)NC(NC(=S)Nc1ccc(Cl)cc1)C(Cl)(Cl)Cl` (stereo not drawn) as the compound, how does the “NF-kB SEAP reporter activity” value (RAW-Dual [3]; [7]) read?
The value was 1.03.

And the “NF-kB SEAP reporter activity” value (RAW-Dual [3]; [8])?
Its value is 2.18.

With `Cc1cc2c(C(=O)NCC(C)c3ccccc3)c(O)c(O)cc2c(O)c1-c1c(C)cc2c(C(=O)NCC(C)c3ccccc3)c(O)c(O)cc2c1O` (stereo not drawn) as the compound, how does the “NF-kB SEAP reporter activity” value (RAW-Dual [3]; [9]) read?
Its value is 1.84.

And the “NF-kB SEAP reporter activity” value (RAW-Dual [3]; [10])?
The value was 2.27.

For `Cc1cc2c(C(=O)NCC(C)c3ccccc3)c(O)c(O)cc2c(O)c1-c1c(C)cc2c(C(=O)NCC(C)c3ccccc3)c(O)c(O)cc2c1O` (stereo not drawn) (library stock concentration (final ~1000-fold dilution): 10 mM), which “NF-kB SEAP reporter activity” value (RAW-Dual [1]; agonist: LPS (TLR4) 0.1 ug/mL) is on record?
Its value is 4.28.

And the “NF-kB SEAP reporter activity” value (RAW-Dual [1]; [4])?
The value was 2.93.

And the “NF-kB SEAP reporter activity” value (RAW-Dual [1]; [5])?
The value was 0.803.

And the “NF-kB SEAP reporter activity” value (RAW-Dual [1]; [6])?
Its value is 1.62.

Which results are given for `N=C(N)Nc1nc(CSCCC(=N)NS(N)(=O)=O)cs1`?
NF-kB SEAP reporter activity (RAW-Dual [3]; [9]): 0.918; NF-kB SEAP reporter activity (RAW-Dual [3]; [10]): 1

`N=C(N)Nc1nc(CSCCC(=N)NS(N)(=O)=O)cs1` (library stock concentration (final ~1000-fold dilution): 10 mM) was tested. Which “NF-kB SEAP reporter activity” value (RAW-Dual [1]; agonist: LPS (TLR4) 0.1 ug/mL) did it give?
Its value is 1.03.

What about the “NF-kB SEAP reporter activity” value (RAW-Dual [1]; [4]) of the same compound?
The value was 1.06.

And the “NF-kB SEAP reporter activity” value (RAW-Dual [1]; [5])?
Its value is 1.25.

What about the “NF-kB SEAP reporter activity” value (RAW-Dual [1]; [6]) of the same compound?
Its value is 1.09.

For `CN1CCCC1CCOC(C)(c1ccccc1)c1ccc(Cl)cc1.O=C(O)/C=C/C(=O)O` (stereo not drawn) (library stock concentration (final ~1000-fold dilution): 10 mM), which “NF-kB SEAP reporter activity” value (RAW-Dual [1]; agonist: LPS (TLR4) 0.1 ug/mL) is on record?
Its value is 1.32.

And the “NF-kB SEAP reporter activity” value (RAW-Dual [1]; [4])?
The value was 0.754.

And the “NF-kB SEAP reporter activity” value (RAW-Dual [1]; [5])?
The value was 0.873.

And the “NF-kB SEAP reporter activity” value (RAW-Dual [1]; [6])?
The value was 0.64.

What does the source list for `CN1CCCC1CCOC(C)(c1ccccc1)c1ccc(Cl)cc1.O=C(O)/C=C/C(=O)O` (stereo not drawn)?
NF-kB SEAP reporter activity (RAW-Dual [3]; [9]): 1.7; NF-kB SEAP reporter activity (RAW-Dual [3]; [10]): 0.942

For `O=C(O)CCCN1CCC(OC(c2ccc(Cl)cc2)c2ccccn2)CC1.O=S(=O)(O)c1ccccc1` (stereo not drawn) (library stock concentration (final ~1000-fold dilution): 10 mM), which “NF-kB SEAP reporter activity” value (RAW-Dual [1]; agonist: LPS (TLR4) 0.1 ug/mL) is on record?
The value was 1.04.

And the “NF-kB SEAP reporter activity” value (RAW-Dual [1]; [4])?
Its value is 1.06.

And the “NF-kB SEAP reporter activity” value (RAW-Dual [1]; [5])?
Its value is 1.01.

What about the “NF-kB SEAP reporter activity” value (RAW-Dual [1]; [6]) of the same compound?
The value was 1.17.

`O=C(O)CCCN1CCC(OC(c2ccc(Cl)cc2)c2ccccn2)CC1.O=S(=O)(O)c1ccccc1` (stereo not drawn) was tested. Which “NF-kB SEAP reporter activity” value (RAW-Dual [3]; [9]) did it give?
Its value is 1.08.

What about the “NF-kB SEAP reporter activity” value (RAW-Dual [3]; [10]) of the same compound?
Its value is 1.03.

For `N#CC1CC2CC2N1C(=O)C(N)C12CC3CC(CC(O)(C3)C1)C2.O` (stereo not drawn), which “NF-kB SEAP reporter activity” value (RAW-Dual [3]; [10]) is on record?
Its value is 1.19.

Which “NF-kB SEAP reporter activity” value (RAW-Dual [1]; agonist: LPS (TLR4) 0.1 ug/mL) does the source give for `N#CC1CC2CC2N1C(=O)C(N)C12CC3CC(CC(O)(C3)C1)C2.O` (stereo not drawn) (library stock concentration (final ~1000-fold dilution): 10 mM) here?
The value was 1.27.

What about the “NF-kB SEAP reporter activity” value (RAW-Dual [1]; [4]) of the same compound?
The value was 1.44.

What about the “NF-kB SEAP reporter activity” value (RAW-Dual [1]; [5]) of the same compound?
The value was 1.71.

And the “NF-kB SEAP reporter activity” value (RAW-Dual [1]; [6])?
Its value is 1.75.
